From PubChem BioAssay
A3A deaminase: human APOBEC3A DNA deaminase inhibition; recombinant A3A, FAM/TAMRA ssDNA deamination fluorescence; inhibition, % at 20 µM; 330,000 tested, 0.41% active; P31941; AID 493011;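 active = at least 40% inhibition at 20 µM here, with at most 30% in a related deaminase screen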
Target sequence (P31941 whole entry, looked up): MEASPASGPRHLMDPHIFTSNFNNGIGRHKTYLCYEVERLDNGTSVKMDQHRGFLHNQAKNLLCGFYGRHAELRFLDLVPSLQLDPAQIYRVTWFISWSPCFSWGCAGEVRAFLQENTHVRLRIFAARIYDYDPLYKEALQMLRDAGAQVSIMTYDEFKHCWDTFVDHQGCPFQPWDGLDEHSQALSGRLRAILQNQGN
A3G deaminase: inhibitors of human APOBEC3G DNA deaminase; recombinant A3G, ssDNA deamination FAM/TAMRA fluorescence; 330,000 tested, 0.28% active; inhibition, % at 20 µM; AID 493012;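 active = inhibition of at least 40% at 20 µM, with no more than 30% in the related APOBEC3A deaminase screen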
rCAG binder: molecules binding r(CAG) RNA repeats | r(CAG) RNA repeat, TO-PRO-1 dye displacement fluorescence | inhibition, % at 3 µM | 370,000 tested, 1.3% active | AID 651821;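 active = inhibition above the plate cutoff, the mean of all test compounds on that plate plus 3 SD, cut at about 35% in these data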;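 note: higher means more dye released from RNA so lower well fluorescence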
ALR inh: blocks human ALR sulfhydryl oxidase activity; 290,000 tested, 3.8% active; purified ALR, DTT oxidation, H2O2 HRP-luminol luminescence; inhibition, % (concentration not given with the values); AID 485317;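 active = mean replicate inhibition above about 79%, with every replicate also reaching it, limit read from the data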
PHOSPHO1 inh: inhibitors of human PHOSPHO1 phosphatase. Q8TCT1. recombinant PHOSPHO1, absorbance phosphatase assay. inhibition, % at 13.3 µM. 290,000 tested, 1.1% active; in the data active = inhibition above about 60%
Target sequence (Q8TCT1 whole entry, looked up): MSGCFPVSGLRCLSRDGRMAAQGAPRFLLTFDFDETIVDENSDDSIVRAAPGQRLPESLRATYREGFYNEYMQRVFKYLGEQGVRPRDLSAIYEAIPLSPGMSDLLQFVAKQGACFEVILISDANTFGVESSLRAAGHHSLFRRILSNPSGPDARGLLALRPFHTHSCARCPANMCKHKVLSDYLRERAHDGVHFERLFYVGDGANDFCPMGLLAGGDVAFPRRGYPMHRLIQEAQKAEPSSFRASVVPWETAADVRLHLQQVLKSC
aDG glyco up: alpha-DG glycosylation activation; Pro5-aDG cells, alpha-DG glycosylation AlphaScreen (IIH6); 0% Pro5, 100% B10-LARGE cell signal; activation, % at 10 µM; 360,000 tested, 0.22% active;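 active = activation of at least 8% versus controls, or a plate z-score of at least 8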;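 note: Pro5 are CHO cells carrying HIG-tagged alpha-DG that lacks glycosylation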
Hits are given with their value. Most compounds without a hit are left out; they make up all but 5.4% or so of the library.

CC(=O)N1CCC(=NNc2nc3ccccc3[nH]2)CC1 was read as A3A deaminase inactive, A3G deaminase inactive, rCAG binder inactive, ALR inh 100, PHOSPHO1 inh inactive and aDG glyco up inactive.
`Cc1csc(NC(=O)CSc2nc(C)nc3c2c(=O)n(C)c(=O)n3C)n1` gave A3A deaminase inactive, A3G deaminase inactive, rCAG binder inactive, ALR inh 98.4, PHOSPHO1 inh inactive and aDG glyco up inactive.
`CN(C(=O)[C@@H](Cc1ccccc1)NC(=O)[C@H]1O[C@@H](n2cnc3c(=O)[nH]c(N)nc32)[C@H](O)[C@@H]1O)C1CCCCC1` gave rCAG binder inactive.
`O=C(C1CCC(Cn2c(=S)[nH]c3ccccc3c2=O)CC1)N1CCOCC1` (centres undefined) gave A3A deaminase inactive, A3G deaminase inactive, rCAG binder inactive, ALR inh 83, PHOSPHO1 inh inactive and aDG glyco up inactive.
For CC(C)COC(=O)c1ccc2c(c1O)C(=O)c1ccccc1C2=O the results were A3A deaminase inactive, A3G deaminase inactive, rCAG binder inactive, ALR inh inactive, PHOSPHO1 inh 80.4 and aDG glyco up inactive.
For Cc1noc(C)c1CSc1nnc(-c2ccccc2)n1N the results were A3A deaminase inactive, A3G deaminase inactive, rCAG binder inactive, ALR inh inactive, PHOSPHO1 inh 97 and aDG glyco up inactive.
CCOC(=O)CC(=O)Nc1nc2ccccc2s1 was read as A3A deaminase inactive, A3G deaminase inactive, rCAG binder inactive, PHOSPHO1 inh inactive and aDG glyco up inactive.
For CCC(C)CNC(=O)c1oc(=O)c2ccccc2c1-c1ccc(C)cc1 (centres undefined) the results were rCAG binder inactive.
Screening CN=c1scc(C)n1/N=C/c1ccc(O)cc1 returned A3A deaminase inactive, A3G deaminase inactive, rCAG binder inactive, ALR inh 99, PHOSPHO1 inh inactive and aDG glyco up inactive.
CN1CCN(NC(=O)CN2C(=O)/C(=C/c3ccccc3Cl)SC2=S)CC1 was read as A3A deaminase inactive, A3G deaminase inactive, rCAG binder inactive, ALR inh 99, PHOSPHO1 inh inactive and aDG glyco up inactive.
CCC(Sc1nc2ccccc2s1)C(=O)Nc1nnc(C)s1 (centres undefined) was read as A3A deaminase inactive, A3G deaminase inactive, rCAG binder inactive, ALR inh 98, PHOSPHO1 inh inactive and aDG glyco up inactive.
`S=C(NN=C(C1CC1)C1CC1)Nc1ccccc1` gave A3A deaminase inactive, A3G deaminase inactive, rCAG binder inactive, ALR inh 97, PHOSPHO1 inh inactive and aDG glyco up inactive.
CC(=O)Nc1ccc(NCc2cccs2)cc1 was read as A3A deaminase inactive, A3G deaminase inactive, rCAG binder inactive, ALR inh 95, PHOSPHO1 inh inactive and aDG glyco up inactive.
`O=C(NS(=O)(=O)c1cccc(F)c1)[C@H]1O[C@@H](n2ccc(=O)[nH]c2=O)[C@H](O)[C@@H]1O` gave rCAG binder inactive.
For Nc1ccc(C(=O)N(CCO)CCO)cc1 the results were A3A deaminase inactive, A3G deaminase inactive, rCAG binder inactive, ALR inh inactive, PHOSPHO1 inh inactive and aDG glyco up inactive.
Screening O=[N+]([O-])c1ccc2nc(C3CCCCC3)[nH]c2c1 returned A3A deaminase inactive, A3G deaminase inactive, rCAG binder inactive, ALR inh 97.2, PHOSPHO1 inh inactive and aDG glyco up inactive.
N=C(N)SCc1nc2ccccc2c(=O)n1-c1ccccc1 was read as A3A deaminase inactive, A3G deaminase inactive, rCAG binder inactive, ALR inh 98, PHOSPHO1 inh inactive and aDG glyco up inactive.
`CC(=O)Nc1ccc(S(=O)(=O)N2CCN=C2SCc2cccc(C)c2)cc1` gave A3A deaminase inactive, A3G deaminase inactive, rCAG binder inactive, ALR inh inactive, PHOSPHO1 inh inactive and aDG glyco up inactive.
CS(=O)(=O)N(Cc1ccc(Cl)cc1)c1ccc(C(=O)N2CCN(c3ccccc3)CC2)cc1 was read as A3A deaminase inactive, A3G deaminase inactive, rCAG binder inactive, ALR inh inactive, PHOSPHO1 inh 100 and aDG glyco up inactive.
Screening O=C(/C=C/c1ccc(O)c(O)c1)OC(Cc1ccc(O)c(O)c1)C(=O)O (centres undefined) returned A3A deaminase inactive, A3G deaminase inactive, rCAG binder inactive, ALR inh 99, PHOSPHO1 inh inactive and aDG glyco up inactive.
`Cc1cc(N2CCN(C(=O)OC(C)(C)C)C[C@@H]2C)ccc1Br` gave rCAG binder inactive.
For CCCCCN1CCCCC(NC(=O)c2ccc(F)c(F)c2)C1=O (centres undefined) the results were rCAG binder inactive.
COc1ccc(NC2CCCN(C(=O)c3cc(C)nc4cc(F)ccc34)C2)cc1 (centres undefined) was read as A3A deaminase inactive, A3G deaminase inactive, rCAG binder inactive, ALR inh 99, PHOSPHO1 inh inactive and aDG glyco up inactive.
`Cc1ccc(C(=O)C2CCN(CC(=O)N3CC(C)CC(C)C3)CC2)cc1` (centres undefined) gave rCAG binder inactive.
Screening CS(=O)(=O)N[C@@H]1C[C@@H]2O[C@H](CO)CC[C@@H]2O[C@@H]1CCc1ccc(/C=C/c2ccccc2)cc1 returned rCAG binder inactive.
`Cn1c(SCC(=O)NC(C)(C)C)nc(O)cc1=O` gave A3A deaminase inactive, A3G deaminase inactive, rCAG binder inactive, ALR inh inactive, PHOSPHO1 inh inactive and aDG glyco up inactive.
For Cc1ccc(-c2cc(C(=O)NN=Cc3c4ccccc4cc4ccccc34)[nH]n2)cc1C the results were rCAG binder inactive.
Screening Cc1ccc(N2C(=O)CSC2c2cccs2)cc1 (centres undefined) returned A3A deaminase inactive, A3G deaminase inactive, rCAG binder inactive, ALR inh 99, PHOSPHO1 inh inactive and aDG glyco up inactive.
Screening COc1ccc(Nc2nnc(-c3ccc(C(N)=O)cc3)c3ccccc23)cc1 returned A3A deaminase inactive, A3G deaminase inactive, rCAG binder inactive, PHOSPHO1 inh inactive and aDG glyco up inactive.
`CC(C)(C)n1nnnc1C(c1cccnc1)N1CCN(c2ccccc2)CC1` (centres undefined) gave A3A deaminase inactive, A3G deaminase inactive, rCAG binder inactive, ALR inh inactive, PHOSPHO1 inh inactive and aDG glyco up inactive.
For C=CCN1C(=O)[C@@H](CC(=O)NCCCCc2ccccc2)[C@]2(C(=O)OC)CCCCC=C12 the results were rCAG binder inactive.
